Screens from PubChem BioAssay.
In the library only some 3.5% were active in any assay of this set; here they are far more common.
PPC-1+TRAIL kill: kills PPC-1 cancer cells in the presence of TRAIL; 220,000 tested, 0.41% active; cell killing (% activity), % at 4 µM or 5 µM; PPC-1 cells + TRAIL, ATPLite viability luminescence;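 active means cell killing above 50% in the first pass at 4 µM, then a duplicate retest at 5 µM averaging 50% or more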;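 further: plate controls were cells with TRAIL plus DMSO for no effect and medium-only wells lacking cells for full effect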
TWEAK Fn14 block: TWEAK-Fn14 signaling inhibition. 360,000 tested, 2% active. AID 1159606. inhibition, % at 10 µM. TWEAK-stimulated Fn14 reporter cells, luciferase luminescence, 8 h; in the data active means inhibition above about 50%
TROY NFkB inh: inhibitors of TROY-dependent NF-kB signaling. AID 1347056. Q293 LMP1-TROYcd NF-kB luciferase reporter, 4 h. inhibition, % at 10 µM. 360,000 tested, 0.98% active;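 active means compounds whose plate-normalised and pattern-corrected inhibition of the luciferase reporter signal at the single screening dose is 50% or more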
HSP90 refold inh: HSP90 refolding inhibition in rabbit reticulocyte lysate. inhibition, % at 5.6 µM. luciferase refolding luminescence, 3 h. AID 1789. 290,000 tested, 0.91% active;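 active means inhibition above the screen-wide mean plus 3 SD, computed separately per campaign, cut at about 16% in these data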;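 further: 0% = DMSO wells and 100% = 60 µM geldanamycin wells; inhibitors lower the luminescence because luciferase stays unfolded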
C8 TRAIL sens: sensitizes caspase-8 expressing cells to TRAIL; 360,000 tested, 1% active; NB7+C8 cells + TRAIL, ATPlite viability luminescence; inhibition (viability loss, TRAIL sensitization), % at 10 µM;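 active means compounds causing at least 50% loss of cell viability in the single-dose screen, relative to plate controls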
Platelet DG rel: modulates dense granule release in human platelets; 300,000 tested, 0.22% active; human platelet-rich plasma, SFLLRN dense granule ATP release, luminescence; AID 1663; inhibition, %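 (compounds screened at 7.5 µM in platelet-rich plasma)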;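 active means mean replicate score, as percent of positive control, at or above 50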
The depositor's hits bear a star; . = no result given.

SMILES	PPC-1+TRAIL kill	TWEAK Fn14 block	TROY NFkB inh	HSP90 refold inh	C8 TRAIL sens	Platelet DG rel
CCc1nnc(NC(=O)c2nc(S(=O)(=O)Cc3cccc(C)c3)ncc2Cl)s1	.	97*	46	4	98*	-18
O=C(O)c1cccc(COc2ccccc2Cl)c1	25	73*	-10	.	34	5
CN(C)/C(=N\S(=O)(=O)c1ccccc1)c1ccc(F)cc1	.	52*	-17	-4	-14	-14
Cc1ccc(C)c(S(=O)(=O)N2CCCC2CNC(=O)C(=O)NCC2CCCO2)c1 (centres undefined)	.	-4	7	.	-10	10
NS(=O)(=O)c1ccc(CCNc2ccn3nc(-c4cccc(C(F)(F)F)c4)cc3n2)cc1	.	80*	66*	.	9	.
Fc1ccc(C2=Nc3cccc4cccc(c34)N2)cc1	-7	3	4	0	-2	-4
Cc1ccc2nc(-c3ccco3)c(Cc3cccc(F)c3)n2c1	.	-6	-32	.	7	.
CCOC(=O)c1c(N2C(=O)Nc3cc(Cl)c(Cl)cc3N2O)sc2c1CCCCC2	15	8	53*	-5	11	.
Fc1ccc(N2CCN(c3ncnc4c3nnn4Cc3ccccc3Cl)CC2)cc1	.	65*	37	1	37	4
COc1cccc(-c2csc3ncnc(Sc4nnnn4C)c23)c1	.	75*	38	.	7	.
O=C1NC[C@@H](Cc2ccc(O)cc2)N(CCc2cc(C(F)(F)F)cc(C(F)(F)F)c2)C1=O	.	0	-2	.	17	.
Cn1cnc([N+](=O)[O-])c1Oc1cccc2ccccc12	17	50*	26	1	20	-1
COc1ccc(/C=C2/CSC/C(=C/c3ccc(OC)c(OC)c3)C2=O)cc1OC	.	92*	15	.	-9	.
OC[C@H]1O[C@@H](n2cnc3c(NCc4ccco4)ncnc32)[C@H](O)[C@@H]1O	.	22	2	.	48	.
Cc1ccc(C)c(S(=O)(=O)N2CCCOC2CNC(=O)C(=O)NC2CCCC2)c1 (centres undefined)	.	3	4	1	4	-8
Oc1c(CN2CCOCC2)cc(COCc2ccccc2)c2cccnc12	55*	15	9	5	53*	-27
COc1ccc(-c2ccc(CN3C(C)C(=O)N(Cc4cn(CCC5OCCO5)nn4)CCS3(=O)=O)cc2)cc1 (centres undefined)	.	5	17	.	11	.
Cc1nc2ccccn2c1C(=O)/C=C/c1cccc([N+](=O)[O-])c1	22	94*	36	-2	-48	2
COCCOC1CCN(C(=O)C2CCC(=O)N(CCc3ccccc3)C2)CC1 (centres undefined)	.	3	10	-3	-7	-20
COC(CNC(=O)c1ccc(CS(=O)(=O)c2ccc(Br)cc2)o1)OC	.	4	-15	2	-11	-1
CCN(C)C1CN(Cc2cn(Cc3ccc(Cl)cc3)nn2)S(=O)(=O)C1 (centres undefined)	.	7	8	.	-5	.
C=CCn1c(Cn2c(-c3cnccn3)nc3ccccc32)nc2ccccc21	.	-11	4	.	10	.
Cc1ccc(NC(=O)Cc2ccsc2)cc1S(=O)(=O)N1CCOCC1	.	0	-6	.	-10	.
O=[N+]([O-])c1ccc(Oc2ccc(Oc3ccc(C(F)(F)F)cn3)cc2)nc1	17	-15	-3	4	-2	-7
Cc1cccc(NC(=O)CSc2nnc(C3CC3)n2CC2CCCO2)c1 (centres undefined)	.	0	-4	2	-5	-12
SMILES	PPC-1+TRAIL kill	TWEAK Fn14 block	TROY NFkB inh	HSP90 refold inh	C8 TRAIL sens	Platelet DG rel
CCNC(=O)NC(=O)C(C)OC(=O)CCCSc1nc2ccccc2s1 (centres undefined)	18	59*	39	2	1	2
CCCCCCCN(C(=O)CCl)c1cccc(C)c1	16	17	-9	5	95*	-2
C[C@@H]1CN([C@@H](C)CO)C(=O)c2c(c3ccccc3n2C)-c2ccccc2CO[C@H]1CN(C)C(=O)[C@H](Cc1ccccc1)N(C)C	.	6	5	.	3	.
CCOC(=O)c1c(NC(=O)CSc2c[nH]c3ccccc23)sc2c1CCCC2	17	23	34	-3	13	3
CCN(C(=O)c1cnc(NC(C)C)cc1C(F)(F)F)c1ccc(Cl)cc1Cl	-3	-27	-5	-1	4	-6
O=C(Nc1cccc(S(=O)(=O)N2CCCCCC2)c1)c1cncc(Br)c1	.	28	26	.	3	.
COc1ccc(Nc2ccnc(Nc3ccc(OC)cc3)n2)cc1	38	64*	24	-6	32	-20
CC1O[C@@H](O[C@H](C)CC/C=C/C(=O)O)C(O)C[C@H]1O (some centres undefined)	.	-2	-19	.	-9	6
CCOC(=O)C(C(=O)OCC)C(Nc1cccc(Br)c1)c1ccccc1 (centres undefined)	23	71*	18	1	2	-2
O=[N+]([O-])c1ccc(-c2cn3ccccc3n2)cc1	.	9	-57	.	28	6
COc1cc2c(cc1OC)-c1cc(NC3CCCCCC3)nc(=O)n1CC2	-29	-24	0	0	15	82*
O=C(NNc1nc2ccccc2s1)c1ccc(F)cc1	30	19	76*	-1	-13	4
COc1cc(-c2nc(-c3ccccc3)c(-c3cccs3)[nH]2)cc(OC)c1OC	-2	66*	8	1	10	-2
COc1ccc(Cl)cc1S(=O)(=O)N(C)CC(=O)NCc1ccc2c(c1)OCO2	.	53*	0	3	-8	14
CCCOc1ccc(C(=O)Nc2ccc(Cl)cn2)cc1	30	57*	10	13	32	6
COc1ccccc1C/C(N)=N/OC(=O)c1cccc([N+](=O)[O-])c1	15	-30	-21	0	76*	-14
Cc1ccc(NC2c3ncccc3C(=O)N2Cc2cccs2)cc1 (centres undefined)	10	-2	-34	5	-5	4
Clc1cccc(CSc2nc3ccncc3[nH]2)c1	28	-16	-20	-2	41	2
c1ccc(-c2noc(-c3cccc4ccccc34)n2)nc1	-22	77*	20	11	53*	4
O=C(NCc1cccc(Cl)c1)c1ccc(CS(=O)Cc2ccc(Cl)cc2)o1 (centres undefined)	.	-4	0	-2	-10	-11
CC(=O)Nc1ccc(S(=O)(=O)N(C)CC(=O)OC(C)C(=O)N(C)C2CCCCC2)cc1 (centres undefined)	.	-10	-13	-1	-14	-9
Cc1ccnc(NC(=O)COc2ccc3c(c2)CCC3)c1	.	79*	40	.	70*	-1
CCOc1ccc(NS(=O)(=O)c2cc(C(=O)N3CCN(C(C)=O)CC3)ccc2Cl)cc1	.	89*	-1	-6	-16	5
C(=N\Nc1nncc2ccccc12)/c1ccccc1	27	6	-40	2	50*	9
COc1cccc(C(=O)NC(=S)Nn2cnnc2)c1OC	-4	57*	4	1	-2	8
